TWEAK Fn14 block: inhibitors of TWEAK-Fn14 interaction signaling. inhibition, % at 10 µM. AID 1159606. actives 2% (n = 360,000). TWEAK-stimulated Fn14 reporter cells, luciferase luminescence, 8 h; in the data active = inhibition above about 50%
TROY NFkB inh: inhibitors of TROY-dependent NF-kB signaling. inhibition, % at 10 µM. Q293 LMP1-TROYcd NF-kB luciferase reporter, 4 h. actives 0.98% (n = 360,000);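 active = compounds whose plate-normalised and pattern-corrected inhibition of the luciferase reporter signal at the single screening dose is 50% or more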
HSF1 activator: increases HSF-1 driven luciferase reporter signal; activation, % at 9 µM; NIH3T3-HGL HSF-1 luciferase reporter, MG132, 8 h; 100% = twice DMSO control signal; actives 1.7% (n = 300,000); AID 504408;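 active = mean replicate activation of at least 50% with a set share of replicates each reaching 50%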;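 note: 0% = median of the neutral control wells and 100% = twice that signal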
HSF1 inhib: HSF1 inhibition; actives 0.77% (n = 300,000); AID 2098; activity change, negative = inhibition, % at 7.5 µM (by protocol); NIH3T3-HGL HSE-luciferase, MG132-induced, luminescence 8 h; stronger effect = lower value;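 active = more than half of replicate wells show activity change below -50%, luminescence cut by over half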;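 note: luciferase reports HSF-1 transcriptional activity via heat shock element; 0% = median of DMSO wells and -100% = zero luminescence signal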
HSP90 inh: blocks HSP90-mediated luciferase refolding in reticulocyte lysate. Rabbit reticulocyte lysate, luciferase refolding luminescence, 3 h. inhibition, % at 5.6 µM. actives 0.91% (n = 290,000);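 active = inhibition above the screen-wide mean plus 3 SD, computed separately per campaign, cut at about 16% in these data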;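 note: 0% = DMSO wells and 100% = 60 µM geldanamycin wells; inhibitors lower the luminescence because luciferase stays unfolded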
EBV LMP1 NFkB: Epstein-Barr LMP1 NF-kappaB reporter inhibition | LMP1-induced NF-kappaB luciferase reporter cells, luminescence | inhibition, % at 12.5 µM | actives 0.69% (n = 350,000) | AID 504558; in the data active = inhibition above about 41%;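 note: 0% = neutral control wells and 100% = reference inhibitor control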
Numbers without * were called inactive; · = no result given. Only some compounds are listed: those with a hit (about 4.7% of all), similar ones and a draw of the others.

SMILES	TWEAK Fn14 block	TROY NFkB inh	HSF1 activator	HSF1 inhib	HSP90 inh	EBV LMP1 NFkB
O=C(NCc1ccccc1)c1c(O)c2cccc3c2n(c1=O)CCC3	-5.6	2.0	-3.1	-3.3	0.2	2.1
CCOC(=O)C(=O)Nc1ccc(Oc2ccccc2)cc1	1.5	-0.3	-0.1	-4.5	-6.7	6.2
Cc1cc(C)nc(Nc2nc3ccccc3o2)n1	-16.6	-31.2	27.6	21.3	-3.7	-12.5
C=CCSc1nc(-c2ccc(OC)cc2)c(C#N)c(=O)n1CC=C	46.4	30.2	64.9*	19.7	-1.4	13.3
COc1ccc(-c2nc(-c3cccc(C)c3)no2)cc1OC	-9.4	-80.1	46.7	19.3	-1.6	-38.3
CC(C)CC1C(=O)N(Cc2cn(CC3CCCCC3)nn2)CCS(=O)(=O)N1Cc1ccc(-c2ccncc2)cc1 (stereo not given)	-33.1	-9.2	·	·	·	0.0
Cc1ccc(C(=O)Nc2ccccc2C(=O)N2CCCC2)cc1[N+](=O)[O-]	100.1*	90.4*	35.4	1.7	0.5	-3.7
COc1ccc(-c2[nH]ncc2-c2ccc3c(c2)OCCO3)c(O)c1	77.7*	60.9*	-54.7	-45.0	-1.0	63.9*
O=c1[nH]c2cc(Cl)c(Br)cc2o1	-17.6	7.9	·	·	·	68.4*
Cc1cccc(C)c1-n1nnnc1C1(C)CCC(=O)N1CC(F)(F)F (stereo not given)	25.2	-15.3	·	·	·	·
CC(=O)NC(c1cc(F)c2cccnc2c1O)C1CC1 (stereo not given)	4.7	-0.9	·	·	·	16.4
COc1cc(NCC2COc3c(ccc(OC)c3OC)C2=O)c([N+](=O)[O-])cc1OC (stereo not given)	24.8	11.7	·	·	·	·
O=S1(=O)C=C(Sc2nc3cc(Cl)ccc3o2)c2ccccc21	64.0*	27.9	24.1	-0.9	-2.6	-9.4
Cn1c(CC(=O)Nc2ccccc2F)nnc1SCC(=O)NC1=NCCS1	53.1*	4.8	6.1	-4.8	-2.6	-8.6
CC(O)(c1cccc(F)c1)c1nc(-c2csc3ccccc23)cs1 (stereo not given)	8.7	-18.2	·	·	·	·
COC(=O)c1c(C)oc2ccc(N(C(=O)c3ccncc3)S(=O)(=O)c3ccccc3)cc12	29.0	48.9	-4.4	-1.8	3.5	11.4
Cc1nc([N+](=O)[O-])c(Sc2nc3ccccc3[nH]2)n1Cc1ccccc1	57.4*	7.2	56.2*	46.4	6.5	4.3
CCS(=O)(=O)CCSc1nc2ccccc2o1	-7.9	-10.6	-10.9	-2.8	-2.5	-12.6
CCOC(=O)C1=CCN(S(=O)(=O)c2ccccc2Cl)C1c1cccc(F)c1 (stereo not given)	20.4	2.6	·	·	·	·
CCOC(=O)c1ccc(NC(=O)COc2cc3oc(=O)c(CC(C)O)c(C)c3cc2Cl)cc1 (stereo not given)	6.0	17.6	0.3	0.6	0.8	2.2
c1ccc(Nc2ncnc3sccc23)cc1	-5.7	-19.6	-6.0	-0.1	-3.9	-1.3
COc1ccc(-n2c(SCC(=O)Nc3cc(C)on3)nc3c(c2=O)SCC3)cc1	-3.3	-7.7	-13.2	-4.5	1.4	82.6*
CC(C)C(=O)Nc1nnc(S(=O)(=O)N(C)c2ccc(Cl)cc2)s1	71.9*	19.2	-4.1	-0.7	1.4	-3.3
Cn1cc(CN2CCC(C(=O)NC(c3ccc(F)cc3)c3ccc4ccccc4n3)CC2)c2ccccc21 (stereo not given)	-18.7	8.4	·	·	·	·
CCCn1c(SC(C)C(=O)NC2CCCC(C)C2C)n[nH]c1=O (stereo not given)	-14.4	-2.3	·	·	·	6.8
SMILES	TWEAK Fn14 block	TROY NFkB inh	HSF1 activator	HSF1 inhib	HSP90 inh	EBV LMP1 NFkB
Oc1ccc(-c2nc3ccccc3s2)cc1	35.3	-66.0	33.8	20.2	9.4	-18.1
COc1ccc(OC)c(N(CC(=O)N2CCC(C)CC2)S(=O)(=O)c2ccccc2)c1	-7.0	11.7	60.4*	19.4	2.2	1.8
CCc1nc2ccc(C(=O)N3CCN(S(=O)(=O)CC)CC3)cn2c1N(CC)CCN(C)C	15.7	-1.6	·	·	·	·
CC(C)c1ccc(/C=C(\c2nc3ccccc3[nH]2)S(=O)(=O)c2ccccc2)cc1	93.8*	5.7	102.1*	77.6	9.6	-72.1
Oc1ccccc1C1=Nc2ncnn2C(c2ccc(F)cc2)C1 (stereo not given)	5.4	14.7	6.8	10.2	·	61.8*
Cc1ccc(F)c(S(=O)(=O)NC(=O)C2(C)CCN2C(=O)Cc2ccsc2)c1 (stereo not given)	-2.7	-5.5	·	·	·	·
O=C(Nc1sc2c(c1CN1CCOCC1)CCC2)c1ccc(F)cc1	-12.6	-52.0	34.7	30.0	-3.0	-12.1
COc1cccc(-c2oc3c(c2-c2ccc(Br)nc2)C(O)CCC3)c1 (stereo not given)	-10.4	-22.2	·	·	·	·
CCOC(=O)c1c(C)[nH]c(C(=O)Cn2nnc(-c3ccccc3Cl)n2)c1C	-30.2	-5.0	61.0*	26.4	-0.1	7.0
CCS(=O)(=O)c1ncc(Cl)c(C(=O)Nc2ccccc2OC)n1	95.0*	73.0*	489.5*	381.1	-3.6	-19.3
CCN(C(=O)c1cccs1)C1CCS(=O)(=O)C1 (stereo not given)	2.6	-4.5	3.1	2.3	·	2.5
O=C1[C@@H](c2ccccc2)CC[C@@H]2C=CC[C@H]3CCN1[C@@H]32	15.4	4.8	·	·	·	·
CC1(c2ccccc2)CC2CC(c3ccccc3)N1O2 (stereo not given)	1.2	15.4	123.8*	64.0	0.1	2.5
CCOC(=O)C1(C)CCCN(C(=O)c2ccc(OC)cc2)C1 (stereo not given)	-7.4	8.7	·	·	·	·
CC(C)(C)c1ccc(C(=O)Nc2ccccc2NC(=O)c2ccco2)cc1	96.5*	·	-5.3	3.8	-1.7	-7.0
CC(C)(C)c1ccc(/C=N/NC(=S)NC2CCCCC2)cc1	12.7	9.6	55.8*	23.7	-4.2	-0.7
COc1cccc(NC(=O)CCC2CCN(C(=O)C(OC)c3ccccc3)CC2)c1 (stereo not given)	7.4	-12.4	·	·	·	1.1
CC1CC(C)CN(C(=O)c2cc3cc(Br)cc(Br)c3o2)C1 (stereo not given)	-28.7	2.7	66.6*	33.9	-10.4	-13.1
O=C(NCCN1CCOCC1)c1cccs1	1.4	8.1	-2.9	5.6	2.5	-9.4
O=c1cc(-c2c(F)c(F)c(F)c(F)c2F)oc2ccccc12	5.7	65.7*	-10.2	0.4	-4.1	-12.5
COc1cc2c(cc1NC(=O)C(Cl)Cl)-c1ccc(NC(=O)C(Cl)Cl)cc1C2	81.1*	-35.5	·	·	·	8.2
c1ccc(N2CCN(c3ncnc4sc5c(c34)CCC5)CC2)cc1	58.8*	44.0	-4.5	-3.5	4.5	20.0
CC(=O)N1CCN(c2ccc(NC(=O)c3ccc(C(C)(C)C)cc3)cc2)CC1	19.7	51.7*	-11.1	-6.4	0.8	3.4
COc1ccc(-c2csc3ncnc(NCCO)c23)cc1	72.5*	45.1	-38.2	-35.6	-1.2	41.8*
COc1ccc([C@H]2CC(=O)C[C@@H](CCn3cc(-c4ccncc4)nn3)O2)cc1	9.9	-13.0	·	·	·	·
